This is a sample that favours compounds with a hit; in the whole collection about 9.4% have one here.
FLuc counter: counter-screen for miR-21 project: firefly luciferase inhibitors or activators. P08659. purified FLuc, Km substrates, luminescence inhibition. Potency, µM (titrated, usually from 57.5 µM), for inactives: at the highest dose activity change, negative = inhibition, hits mostly inhibitors. AID 588342. hit rate 6.9% among 360,000;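 note: plate controls were vehicle for no effect and reference inhibitor for full effect; nearly all actives have a fitted effect of over 55% in size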
Target sequence (P08659 whole entry, looked up): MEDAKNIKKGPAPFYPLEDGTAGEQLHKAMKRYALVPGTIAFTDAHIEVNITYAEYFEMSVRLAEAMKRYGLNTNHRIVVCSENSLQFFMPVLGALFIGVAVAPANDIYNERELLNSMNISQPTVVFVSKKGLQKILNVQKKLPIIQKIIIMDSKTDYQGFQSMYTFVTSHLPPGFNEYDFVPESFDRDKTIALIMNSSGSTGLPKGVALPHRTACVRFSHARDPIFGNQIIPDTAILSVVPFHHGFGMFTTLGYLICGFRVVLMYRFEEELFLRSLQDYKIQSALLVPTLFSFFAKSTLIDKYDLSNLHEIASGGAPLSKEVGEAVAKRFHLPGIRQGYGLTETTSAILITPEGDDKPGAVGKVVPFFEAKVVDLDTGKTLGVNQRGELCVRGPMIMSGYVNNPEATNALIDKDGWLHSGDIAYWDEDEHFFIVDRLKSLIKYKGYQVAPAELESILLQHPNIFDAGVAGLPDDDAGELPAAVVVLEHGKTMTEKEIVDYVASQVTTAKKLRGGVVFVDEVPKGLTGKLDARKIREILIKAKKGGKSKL
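Purified P. pyralis luciferase, 10 nM final, with Km-level 10 uM D-luciferin and 10 uM ATP in 50 mM Tris acetate pH 7.5, 10 mM Mg acetate, 0.01% Tween-20, 0.05% BSA; 6-point qHTS titration about 60 µM downward; luminescence read.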
ELG1 DNA repair: inhibitors of ELG1-dependent DNA repair in HEK293T cells; HEK293T ELG1-luciferase reporter, luminescence, 16 h; DNA damage induced by 5-fluorouridine; hit rate 2.3% among 330,000; AID 504467; Potency, µM (series often up to 46.1 µM), for the others: at the top dose activity change, negative = inhibition, hits mostly inhibitors; note: % is set by controls: 0 for no effect and ±100 for the full control effect; nearly all actives have a fitted effect of over 55% in size
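Quantitative HTS, concentration-response format. 2,000 cells/well co-treated with 5-fluorouridine and compound, 16 hr in 5% CO2 at 37 °C; ONE-Glo luminescence read after 30 min.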
NPC1 promoter act: activates the NPC1 promoter; Huh7 NPC1 promoter luciferase reporter, 24 h; Potency, µM (titrated, usually from 9.22 µM), without a hit: at the highest dose activation, most hits filed as activators; hit rate 2.4% among 320,000; AID 485313; note: % of control where 0% means no effect; nearly all actives have a fitted effect of over 60% in size
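Stably transfected Huh7 (NPC1 promoter→luciferase), 1500 cells/well in Opti-MEM + 10% FBS, 2 h settle, then compound 24 h at 37 °C. Luminescence after 10 min with Amplite reagent.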
SMN2 splice enh: SMN2 splice variant enhancement; HEK293 SMN2-luciferase splicing reporter, luminescence, 30-36 h; Potency, µM (titrated, usually from 46.1 µM), inactives show at the highest dose activity change, positive = activation, usual class: activators; hit rate 2.8% among 210,000; AID 1458; note: % of control where 0% means no effect; nearly all actives have a fitted effect of over 55% in size
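qHTS luciferase splicing reporter: luminescence rises when SMN2 exon 7 is included in transfected HEK293 cells. Compound exposure lasted 30-36 h at 37C, with 4.5 mM final sodium butyrate as control, followed by a ONE-Glo read.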
Rab9 promoter act: activators of Rab9 promoter; Potency, µM (highest dose often 9.22 µM), for inactives: at the highest dose activation, negative = inhibition, hits mostly activators; AID 485297; Huh7 Rab9 promoter-luciferase reporter, luminescence, 24 h; hit rate 2.8% among 320,000; note: % of control where 0% means no effect; nearly all actives have a fitted effect of over 60% in size
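Rab9 promoter-driven luciferase in stably transfected Huh7 cells; 1500 cells/well rested 2 h, exposed to compound in DMSO for 24 h at 37 °C, 5% CO2. Luminescence read 10 min after adding luciferase reagent at ambient temperature.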
ELG1 genotoxic: induces genotoxicity in HEK293T cells with luciferase-tagged ELG1; AID 504466; Potency, µM (doses to about 46 µM), for the others: at the highest dose activity change, positive = activation, most hits filed as activators; hit rate 1.3% among 330,000; HEK293T ELG1-luciferase reporter, luminescence, 16 h; note: % of control where 0% means no effect; nearly all actives have a fitted effect of over 60% in size
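Cells (2,000/well) expressing the ELG1-luciferase fusion are dosed by pin tool and kept 16 hr at 37 °C, 5% CO2. Signal comes from ONE-Glo luciferase reagent after 30 min at room temperature.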
Starred values were filed as active, the others as inactive; ? = inconclusive; nt = no result shown; [ ] = another dose, or the depositor's remark. Calls come from the whole dose curve; as a rule, active = well fitted curve in the direction sought with a large enough effect; inconclusive = small, poorly fitted or top-dose-only effect, or another doubt; inactive = no such curve, though single readings can be large; an effect the other way counts as inactive or inconclusive. Potency is the fitted concentration of half-maximal effect.

SMILES | FLuc counter | ELG1 DNA repair | NPC1 promoter act | SMN2 splice enh | Rab9 promoter act | ELG1 genotoxic
COc1ccc(OCC(=O)NC(=S)N2CCCc3ccccc32)cc1 | 27µM* | ? | 7% | 15% | -1% | 10µM*
c1ccc(-n2ncc3c(NCCN4CCCCC4)ncnc32)cc1 | 19µM* | ? | ? | 10% | ? | ?
COC(=O)c1sccc1NC(=O)Nc1ccc(C(C)=O)cc1 | 2.1µM* | ? | 0% | nt | 10% | 18µM*
CSC1=NSC2=NC(=O)/C(=C\c3coc4ccccc4c3=O)C(=N)N12 | -18% | 14% | -5% | 0% | 2% | -1%
O=C(COc1ccc(Cl)cc1[N+](=O)[O-])NC1CCCCC1 | 11µM* | ? | ? | 11µM* | 1.4µM* | ?
COc1ccc(-n2cc(C(=O)Nc3ccccc3C#N)c3ccccc3c2=O)cc1 | 1% | nt | nt | nt | nt | nt
Cc1ccc(CNC(=O)Cn2c3ncccc3c(=O)n2-c2ccccc2)cc1 | -7% | nt | nt | nt | nt | nt
CSC(=Nc1ccccc1)C(C#N)c1nc2ccccc2[nH]1 (configuration not stated) | -3% | -15% | 0% | nt | 2% | 3%
O=C1c2cccc3c(N4CCCCC4)ccc(c23)C(=O)N1c1cccc(O)c1 | 19µM* | 8% | 0% | -10% | 0% | 12%
Cc1cc(/C=C2\SC(=S)NC2=O)c(C)[nH]1 | 11µM* | ? | 8% | 19% | 9% | ?
O=C(Nc1cccc(Cl)c1)c1cnn2cccnc12 | 7.6µM* | ? | ? | 10µM* | 2µM* | ?
COc1ccccc1C/C(N)=N/OC(=O)c1ccc(C)c([N+](=O)[O-])c1 | -2% | 11% | 5% | -6% | 6% | 0%
COc1cccc(C(=O)Nc2cccc(-c3ccc(N4CCOCC4)nn3)c2)c1 | 2.1µM* | -8% | ? | nt | ? | 3%
O=C(Nc1nc2ccccc2c(=O)s1)c1ccc(F)cc1Cl | 3.8µM* | ? | 8% | nt | 0% | 0%
COc1ccc(/C=C2\SC(=S)N(CC(=O)N(C)C3CCS(=O)(=O)C3)C2=O)cc1 (configuration not stated) | 19µM* | 9% | 13% | nt | 0% | 4%
O=C(NCC1CCCO1)c1cc(-c2ccccc2)on1 (configuration not stated) | 15µM* | ? | 2.5µM* | 35µM* | 2.5µM* | 10µM*
CC(C)(C)NC(=O)[C@@H]1CC[C@@H]2[C@@H]3CC[C@@H]4NC(=O)C=C[C@@]4(C)[C@H]3CC[C@]21C | nt | nt | nt | 1%[20.6 µM] | nt | nt
COc1ccccc1CCCNC(=O)C1CCC(=O)N(Cc2ccccc2F)C1 (configuration not stated) | 21µM* | ? | 2.8µM* | nt | 4µM* | ?
Cc1cccc(C(=O)n2c(=S)nc3cc(C)ccn32)c1 | 0.19µM* | ? | 0.56µM* | nt | 0.25µM* | 0.46µM*
O=C(c1cc(COc2ccc(F)cc2F)on1)N1C[C@H]2CC[C@H]1C2 | ? | ? | 19% | nt | ? | 25%
O=C(CCCCCn1c(=O)c2sccc2n(CC(=O)Nc2cccc(Cl)c2)c1=O)NCc1ccc2c(c1)OCO2 | -10% | nt | nt | -16% | nt | nt
CCOc1ccc(C(=O)Nc2ccccc2C(=O)OCc2cc(=O)n3nc(C4CC4)sc3n2)cc1 | 5% | nt | nt | nt | nt | nt
O=C(CCNC(=O)c1ccccc1Cl)Nc1nc2ccc(F)cc2s1 | ? | ? | 28% | nt | 25% | 11%
O=C(NCC1CCCO1)c1ccccc1-c1nc(-c2ccccc2)no1 (configuration not stated) | ? | 14% | -1% | 25% | 5% | 5%
Cc1c(C(=O)N2CCCCC2C)sc2ncnc(N3CCc4ccccc4C3)c12 (configuration not stated) | ? | 21µM* | -4% | -60% | 1% | -5%
SMILES | FLuc counter | ELG1 DNA repair | NPC1 promoter act | SMN2 splice enh | Rab9 promoter act | ELG1 genotoxic
O=C(Cn1c(=O)nc(-c2ccccc2)c2cc(Cl)ccc21)N1CCN(c2ccc(F)cc2)CC1 | -8% | nt | nt | nt | nt | nt
O=C(Nc1ccc(N2CCN(C(=O)c3ccccc3)CC2)cc1)c1ccc2c(c1)OCCO2 | ? | 15µM* | -7% | nt | -1% | -18%
Oc1ccc2ccccc2c1C=NCc1ccccc1 | 11µM* | ? | -3% | nt | 11% | -7%
CC(=O)Nc1cccc(NC(=O)CSc2cn(CC(=O)N3CCCCCC3)c3ccccc23)c1 | -10% | nt | nt | nt | nt | nt
CC(Oc1ccccc1)C(=O)Nc1nc(-c2ccncc2)cs1 (configuration not stated) | 3% | 4% | 9% | nt | -4% | 3%
CCOC(=O)C1CCN(c2ncnc3c2cnn3-c2ccc(Cl)cc2)CC1 | ? | ? | 1% | -46% | -2% | 0%
O=C(NCc1ccc(Cl)cc1)C(=O)NCC(c1cccnc1)N1CCN(c2ccccc2)CC1 (configuration not stated) | -18% | nt | nt | nt | nt | nt
COc1cc(C(=O)Nc2c(C(=O)Nc3ccccc3F)oc3ccccc23)cc(OC)c1OC | -19% | nt | nt | -2% | nt | nt
C=C(C)CSc1nc2c(c(=O)[nH]c(=O)n2C)n1Cc1ccccc1 | -5% | ? | -10% | nt | -10% | 6%
O=[N+]([O-])c1cnccc1Nc1cccc(F)c1 | -1% | -7% | -2% | -16% | 1% | 1%
c1csc(-c2nc3ccccn3c2NC2CCCCC2)c1 | -5% | -8% | -3% | -8% | -2% | -7%
O=C(CSCC(=O)Nc1nc(-c2ccc3c(c2)OCO3)cs1)Nc1nccs1 | ? | -17% | 25% | nt | 25% | 0%
O=C1N=C(O)CN1/N=C\c1ccc(-c2ccc([N+](=O)[O-])cc2)o1 | nt | nt | nt | -17%[20.6 µM] | nt | nt
CC(C)Oc1cccc(C(=O)Nc2ccc(Br)cc2F)c1 | 0.95µM* | ? | 3.5µM* | 5µM* | 1.3µM* | ?
CC(C)CNC(=O)c1cc(-c2ccco2)on1 | 13µM* | ? | 4µM* | ? | 4µM* | ?
CCOc1ccc(NC(=O)Cn2c(=O)n(Cc3ccco3)c(=O)c3ccc(C(=O)NC4CCCC4)cc32)cc1 | 0% | nt | nt | 2% | nt | nt
Cc1ccc(Cl)cc1N1CCN(C(=O)c2cc(S(=O)(=O)N3CCCC3)c[nH]2)CC1 | 1% | nt | nt | nt | nt | nt
Cc1ccc(-n2ncc3c(N4CCC(C)CC4)ncnc32)cc1C | 1.5µM* | nt | nt | nt | nt | nt
CCn1ncc(/C=C2/SC(=S)NC2=O)c1C | 15µM* | -2% | 1% | 13% | 2% | -1%
S=C(Nc1cccc2ccccc12)NC1CCCCC1 | 19µM* | ? | 19% | ? | ? | ?
COc1ccc2nc(Nc3nc(C)c(C(C)=O)s3)sc2c1 | 4.8µM* | ? | 2.8µM* | 17% | 2.5µM* | ?
Cc1ccc(C(=O)Oc2ccc(/C=C3\C(=N)N4N=C(N5CCOCC5)SC4=NC3=O)cc2)cc1 | ? | ? | ? | nt | ? | 23µM*
CNC(=O)c1ccc(-c2ccc(OC)cc2)s1 | 6.7µM* | ? | 1.3µM* | 18µM* | 12% | ?
c1coc(-c2nc(-c3ccco3)c(-c3ccco3)nc2-c2ccco2)c1 | -8% | 18% | -2% | -8% | 0% | 2%
COc1cccc(-c2cc3onc(-c4ccccc4)c3c(=O)n2C)c1 | 0.85µM* | ? | 0.71µM* | nt | 0.4µM* | ?

Bioassay records deposited in PubChem BioAssay by National Center for Advancing Translational Sciences (NCATS).
